GLP-1R inv ag = qHTS of GLP-1 Receptor Inverse Agonists (Inhibition Mode); HEK293 GLP-1R CRE-luciferase, luminescence, 24 h; GLP-1R form is constitutively active; AID 624417, 2012; Glucagon-like peptide 1 receptor (Homo sapiens), P43220; hit rate 1.6% among 410,000; Potency, µM (titrated, usually from 38.3 µM), for inactives: at the highest dose activity change, negative = inhibition, usual class: inhibitors; note: % is set by controls: 0 for no effect and ±100 for the full control effect; nearly all actives have a fitted effect of over 55% in size
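Constitutively active GLP-1R drives a cAMP-responsive luciferase in stably transfected HEK293 cells; test compounds are added after overnight (12 h) attachment and left 24 hr, and signal loss in luminescence marks inhibition.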
RORgamma inh = qHTS for inhibitors of ROR gamma transcriptional activity | Drosophila S2 Gal4-RORgamma UAS-luciferase reporter, 20 h | Potency, µM (top dose mostly 53.6 µM), inactives show top-dose activity change, negative = inhibition, actives largely listed as inhibitors | hit rate 5.4% among 310,000 | AID 2551, 2010; note: % is set by controls: 0 for no effect and ±100 for the full control effect; nearly all actives have a fitted effect of over 60% in size
Target sequence (P51450 whole entry, looked up, the tested form may be a part): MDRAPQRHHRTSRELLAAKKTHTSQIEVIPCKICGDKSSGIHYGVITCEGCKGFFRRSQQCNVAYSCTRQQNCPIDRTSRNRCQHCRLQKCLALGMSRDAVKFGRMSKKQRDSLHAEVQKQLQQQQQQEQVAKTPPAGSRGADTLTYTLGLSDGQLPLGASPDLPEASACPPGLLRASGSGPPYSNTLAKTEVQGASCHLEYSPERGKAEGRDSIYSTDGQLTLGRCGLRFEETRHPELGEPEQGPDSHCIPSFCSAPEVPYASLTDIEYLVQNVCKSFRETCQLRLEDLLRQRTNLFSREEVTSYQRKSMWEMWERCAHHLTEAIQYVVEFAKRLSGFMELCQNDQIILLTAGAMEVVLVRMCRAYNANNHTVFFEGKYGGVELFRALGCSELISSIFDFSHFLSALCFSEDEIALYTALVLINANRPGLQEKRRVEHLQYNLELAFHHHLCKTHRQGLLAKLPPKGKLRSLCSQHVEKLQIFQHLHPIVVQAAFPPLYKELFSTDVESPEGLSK
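Compounds are pin-transferred onto Drosophila Schneider cells expressing a copper-inducible Gal4–ROR gamma transactivation domain fusion. After 1 hr, copper sulfate is added to 700 uM final; luciferase is read 20 hr later.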
GLP1R cytotox = qHTS of GLP-1 Receptor Inverse Agonists: Cytotox Screen; HEK293 cAMP-luciferase reporter cells, luminescence, 24 h; hit rate 0.13% among 410,000; Potency, µM (series often up to 38.3 µM), inactives show top-dose activity change, negative = inhibition, usual class: inhibitors; AID 624418, 2012;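 note: loss of luciferase light is scored as toxicity; % is set by controls: 0 for no effect and ±100 for the full control effect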
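Seeding density was 200 cells/uL; after overnight-length (12 h) culture, 23 nL compounds went on for 24 h at 37 °C. Readout used a luciferase detection reagent, luminescence taken after 12 min at room temperature.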
GLP-1R agonist = qHTS of GLP-1 Receptor Agonists | HEK293 GLP-1R CRE-luciferase, luminescence, 4-6 h; cells express a hypersensitive GLP-1R form | Potency, µM (top dose mostly 45.6 µM), for inactives: top-dose activation, most hits filed as activators | AID 624172, 2012 | hit rate 0.007% among 380,000; note: % of control where 0% means no effect
VP16 counter = VP16 counterscreen qHTS for inhibitors of ROR gamma transcriptional activity; Drosophila S2 Gal4-VP16 UAS-luciferase, luminescence, 20 h; Potency, µM (series often up to 53.6 µM), for inactives: at the top dose activity, negative = inhibition, usual class: inhibitors; hit rate 3.5% among 310,000;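 note: Gal4-VP16 expression switched on by copper sulfate through the metallothionein promoter; % is set by controls: 0 for no effect and ±100 for the full control effect; nearly all actives have a fitted effect of over 50% in size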
An asterisk follows results filed as active; ? = inconclusive; . = not tested or not shown. Rows were chosen to be rich in hits. Some 5.9% of all compounds tested hit in one or more screens of this group. Calls come from the whole dose curve; as a rule, active = well fitted curve in the direction sought with a large enough effect; inconclusive = small, poorly fitted or top-dose-only effect, or another doubt; inactive = no such curve, though single readings can be large; an effect the other way counts as inactive or inconclusive. Potency is the fitted concentration of half-maximal effect.

SMILES | GLP-1R inv ag | RORgamma inh | GLP1R cytotox | GLP-1R agonist | VP16 counter
Cc1nnc(N/N=C/c2ccccc2O)n1N | 6% | 1.3µM* | -25% | -3% | ?
O=C1c2ccccc2C(=O)C12OC2c1cccc2ccccc12 (stereo unspecified) | -5% | ? | -61% | 0% | 14µM*
COCc1nnc(NC(=O)c2cc(C(=O)OC)cc([N+](=O)[O-])c2)s1 | 8% | -31% | -11% | -8% | 4%
COc1ccccc1C(=O)Nc1ccc2nc(SCCOc3ccccc3C)sc2c1 | 1% | . | 5% | . | .
Cc1cccc(CN2C(=O)N/C(=C/c3cc(C)n(-c4cc(C)ccn4)c3C)C2=O)c1 | 10µM* | 30% | -6% | -8% | -2%
O=C(c1cc2cc([N+](=O)[O-])ccc2oc1=O)N1CCOCC1 | -10% | 5µM* | ? | -1% | ?
Brc1ccc2[nH]c3c(N4CCc5ccccc5C4)ncnc3c2c1 | 4% | -20% | -29% | -4% | 6%
CCOC(=O)[C@@H]1[C@H]2COc3ccc(Br)cc3[C@@H]2N2C(=O)N(c3ccc(F)cc3)C(=O)[C@@]12C | -12% | . | ? | -6% | .
CC(C)CCNC(=O)CCCN1C(=O)c2ccccc2Sc2ncccc21 | -1% | . | 2% | . | .
OC(COc1ccc(Cl)c2ccccc12)CN1CCN(c2ccccn2)CC1 (stereo unspecified) | 10µM* | -16% | -5% | 0% | -4%
COc1ccc(-c2nc(C(=O)Nc3cccc(C(C)=O)c3)nn2-c2ccccc2Cl)cc1 | -26% | . | -6% | . | .
O=C(NC1=NCCS1)c1cc(-c2ccc(-c3ccccc3)cc2)nc2ccccc12 | -10% | 3.5µM* | 8% | 7% | 5µM*
Clc1ccccc1N=C1NN=C(c2cccs2)CS1 | ? | 11µM* | -5% | 3% | ?
CC(=O)c1cccc(N=c2scc(-c3ccc(S(=O)(=O)N4CCOCC4)cc3)n2CCO)c1 | 0% | ? | 1% | 1% | 2µM*
Cc1cccc(N2C(=N)SCC2=O)c1C | -2% | -8% | -5% | 1% | 2%
CCN(CC)S(=O)(=O)c1cc(NC(=O)C2CC(=O)N(Cc3ccccc3)C2)ccc1Cl (stereo unspecified) | 10µM* | . | -9% | 14% | .
O=c1c(-c2ccc(F)cc2)nc2cnc(Oc3cccc(Cl)c3)nc2n1C[C@H]1CCCO1 | . | 23% | . | . | -4%
CC(C)Cn1c(-c2ccc(S(=O)(=O)N3CCCC3)cc2)csc1=Nc1ccccc1 | ? | . | 3% | . | .
COC(=O)c1ccc(C(NC(=O)OCc2ccccc2)/C(C)=C/[C@@H](C)C(=O)N[C@@H](CO)Cc2ccccc2)cc1 (stereo partly specified) | . | 12% | . | . | -3%
O=[N+]([O-])c1cc(C(F)(F)F)cc([N+](=O)[O-])c1NCCNC(=S)Nc1ccc(Cl)c(Cl)c1 | 8.9µM* | ? | ? | -1% | ?
COc1ccc(CNC(=O)Cc2c(C)c3c(cc(C)c4c(C)c(C)oc43)oc2=O)cc1 | 4% | . | -2% | . | .
Cc1ccc(C)c2sc(NC(=O)c3nc4ccccc4s3)nc12 | 12% | 1µM* | -9% | -5% | 1µM*
CN1CCN(NC(=O)COc2cccc(C(F)(F)F)c2)CC1 | -11% | -2% | 2% | 0% | -2%
CCOc1cc(/C=N/Nc2nc(=O)[nH]nc2C)ccc1O | 3% | 8.9µM* | ? | 8% | -30%
COc1ccc2[nH]c(C)c(CCNC(=S)Nc3cc(C)ccc3C)c2c1 | -26% | 5µM* | 5% | 15% | ?
Cc1ccc(-c2nc(CCNC(=O)C(=O)Nc3ccc(F)cc3F)cs2)cc1 | 12% | . | 5% | . | .

Compound activity: PubChem BioAssay, National Center for Advancing Translational Sciences (NCATS)
